CHO-K1 Ca ag: counter-screen for M1 agonists: effect in parental CHO-K1 cells. Fluo-8 calcium fluorescence; scaled to maximal ATP response, vehicle zero. activation, % at 3 µM. 0.48% of 360,000 active; in the data active means activation above about 15%;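 further: untransfected CHO-K1 host cells lacking M1 receptor as counterscreen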
CHRM1 PAM: potentiates human M1 receptor response to acetylcholine; P11229; CHO-K1 hM1, Fluo-8 calcium fluorescence, ACh EC20; 0% = ACh EC20, 100% = maximal ACh; activation, % at 3 µM; 0.088% of 360,000 active; in the data active means activation above about 19%, passing the limit was not always enough
Target sequence (P11229 whole entry, looked up): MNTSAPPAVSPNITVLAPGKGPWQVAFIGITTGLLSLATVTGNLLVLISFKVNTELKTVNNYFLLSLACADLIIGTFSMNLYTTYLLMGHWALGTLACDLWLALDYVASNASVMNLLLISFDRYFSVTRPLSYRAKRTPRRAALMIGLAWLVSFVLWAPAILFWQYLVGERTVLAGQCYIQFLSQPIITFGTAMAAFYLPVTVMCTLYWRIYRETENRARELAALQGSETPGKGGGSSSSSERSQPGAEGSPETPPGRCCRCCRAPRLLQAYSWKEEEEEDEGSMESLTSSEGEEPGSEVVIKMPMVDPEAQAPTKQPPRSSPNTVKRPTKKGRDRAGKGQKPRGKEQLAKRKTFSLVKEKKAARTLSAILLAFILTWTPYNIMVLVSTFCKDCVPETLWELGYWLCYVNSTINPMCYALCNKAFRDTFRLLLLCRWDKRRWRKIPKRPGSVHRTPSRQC
CHO-K1 Ca antag: M1 antagonist counterscreen hit in parental CHO-K1 cells. ATP-induced calcium, Fluo-8 fluorescence. inhibition, % at 3 µM. 0.6% of 360,000 active. AID 602250;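 active means inhibition above a per-plate cutoff, the plate's mean sample inhibition plus 3 SD, cut at about 24% in these data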
CHRM1 antagonist: antagonists of human M1 muscarinic receptor; inhibition, % at 3 µM; AID 588852; P11229; 1.3% of 360,000 active; CHO-K1 hM1, Fluo-8 calcium fluorescence, ACh EC80 antagonist;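 active means percent inhibition above its own plate's cutoff, namely the mean of that plate's compound wells plus 3 SD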;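 further: peak over basal fluorescence ratio during 140 s after agonist addition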
CHRM1 agonist: agonists of human M1 muscarinic receptor | CHO-K1 hM1, Fluo-8 calcium fluorescence, agonist mode; 0% DMSO, 100% acetylcholine EC100 | activation, % at 3 µM | 0.33% of 360,000 active;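 active means activation above the run's mean compound activation plus 3 SD, cut at about 16% in these data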;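 further: peak over basal fluorescence ratio within a 140 s kinetic read after compound addition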
M1 PAM parental: nonselective activator or artifact in parental CHO-K1 calcium assay; ATP EC20, Fluo-8 calcium fluorescence; 0% at ATP EC20, 100% at ATP max; activation, % at 3 µM; 0.02% of 360,000 active; AID 602247;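 active means activation above the run cutoff, the mean activation of all test compounds plus 3 SD, cut at about 40% in these data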;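 further: peak over basal fluorescence ratio in a 140 s read after ATP addition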
Of the large screens only hits and unclear results are named; the others gave an inactive call; ! = repeats disagree. A selection: hits, their analogues and other compounds. The true share with any hit is near 2.4%.

COc1cccc(N(C(C)=O)C2=NCCCS2)c1	none
O=C(c1ccc(Cl)cc1)C1CCCN(Cc2cccc3ncccc23)C1 (stereo not given)	CHRM1 antagonist 51
COc1cc(/C=C/[N+](=O)[O-])ccc1O	none
CCOP(=O)(OCC)C(NC(=O)C(C)C)C(Cl)(Cl)Cl (stereo not given)	none
COc1ccc(C(=O)C2CCCN(Cc3cnc(C)s3)C2)cc1OC (stereo not given)	none
CS(=O)(=O)c1ccc(C2=C(CNC(=O)c3ccncc3)[C@H]3CC[C@@H](C2)N3Cc2ccccc2)cc1	none
C/C(=N\NC(=S)Nc1ccccc1)c1c(O)n(C)c(=O)n(C)c1=O	CHO-K1 Ca ag 22
CCCNC(=O)N1[C@H]2CC[C@@H]1C(C(=O)OC)=C(c1cc3ccccc3o1)C2	none
C=C1N2CCC(CC2)C1(O)c1ccc(C)c(C)c1 (stereo not given)	CHRM1 antagonist 72
COc1ccc(-n2c(O)c(/C=C/C=Nc3ccccc3)c(=O)[nH]c2=O)cc1	CHO-K1 Ca ag 23, CHRM1 agonist 22
Cn1ncc(Cl)c1C(=O)N1CCC2(CC1)OCCO2	none
O=C(c1ccc(C(F)(F)F)cc1)C1CCCN(Cc2ccc(CO)o2)C1 (stereo not given)	CHRM1 antagonist 61
CCc1ccc2nc(N3CCC(C(=O)N4CCC5(CC4)OCCO5)CC3)sc2c1	CHRM1 antagonist 41
COc1ccc(C(=O)C2CCCN(Cc3ccon3)C2)cc1OC (stereo not given)	none
CC(=O)NC(Cc1ccc(N(CCCl)CCCl)cc1)C(=O)NC(CC(C)C)C(=O)O (stereo not given)	none
O=[N+]([O-])/C(Cl)=C1\NCCN1Cc1ccc(Cl)nc1	none
Clc1cccc(C2NCc3ccccc3-n3cccc32)c1 (stereo not given)	none
CCC1(C)OC(c2ccccc2)=C/C(=C/C=C2C(=O)NC(=O)NC2=O)O1 (stereo not given)	CHRM1 agonist 23
OC(c1ccccc1)(c1ccc(Cl)cc1)C1CN2CCC1CC2 (stereo not given)	CHRM1 antagonist 100
COc1ccc(CCN(C)Cc2c(F)cccc2F)cc1OC	none
ON1C2CCCCC2N(O)C1c1ccccc1 (stereo not given)	none
OC(Cn1c2ccccc2c2ccccc21)C[n+]1cccc2ccccc21 (stereo not given)	CHRM1 antagonist 63
O=C(c1ccc(Cl)cc1)C1CCCN(Cc2cccc3cccnc23)C1 (stereo not given)	CHRM1 antagonist 58
O=C(c1cccc(C(F)(F)F)c1)C1CCCN(Cc2ccccc2O)C1 (stereo not given)	none
ClC(Cl)=C(c1ccc(Cl)cc1)c1ccc(Cl)cc1	none
CN1CC(C(=O)c2cccs2)C(c2ccc(Cl)cc2)C1 (stereo not given)	CHO-K1 Ca ag 21
CN1CCC2(CC1)N=C(c1ccc(F)cc1)C(=S)N2	CHRM1 antagonist 26
OC(c1ccccc1)(c1ccccc1)C1CN2CCC1CC2 (stereo not given)	CHRM1 antagonist 98
CCOc1cccc(CNCCc2c(C)[nH]c3ccc(OC(F)(F)F)cc23)c1O	CHO-K1 Ca ag 37, CHO-K1 Ca antag 53, CHRM1 antagonist 37
COc1c(C)cc(C(=O)C2CCCN(C3CCOCC3)C2)cc1C (stereo not given)	CHRM1 antagonist 55
Cc1ncc(CN2CCCC(C(=O)c3ccc(C(C)(C)C)cc3)C2)s1 (stereo not given)	CHRM1 antagonist 87
C[N+](C)(C)c1ccccc1	CHRM1 agonist 39
O=c1[nH]c(=S)[nH]c(O)c1/C=N/N1CCOCC1	none
CC1CC(OC(=O)c2ccccc2)CC(C)N1C (stereo not given)	CHRM1 antagonist 42
CS(=O)(=O)c1ccc(C2=C(CNC(=O)c3cccs3)[C@H]3CC[C@@H](C2)N3CCOc2ccccc2)cc1	CHRM1 antagonist 35
CC(=O)Nc1ccccc1OP1(=O)COc2ccccc2OC1	none
CCN(CC)CCC(=O)O[C@H]1CC[C@]2(C)C3CC[C@@]4(C)C(CC[C@]4(C)O)C3CC[C@H]2C1 (stereo not given in full)	CHRM1 antagonist 50
Cc1ccc(CC(=O)N2CCN(Cc3ccccc3)CC2)cc1	none
O=C(c1ccc(Cl)cc1)C1CCCN(C2CCSCC2)C1 (stereo not given)	CHRM1 antagonist 61
COc1cccc(C(=O)C2CCCN(Cc3cnn(C(C)C)c3)C2)c1 (stereo not given)	none
C[N+](C)(C)CCOC(=O)CBr	CHRM1 agonist 20
Brc1ccc2c(c1)C(OC1CN3CCC1CC3)c1ccccc1CS2 (stereo not given)	CHRM1 antagonist 101
COc1cc2c(cc1OC)[C@@H]1C(=O)c3ccc4c(c3O[C@@H]1CO2)C[C@H](C(C)C)O4	CHO-K1 Ca antag 29
O=C(c1ccc(C(F)(F)F)cc1)C1CCCN(Cc2ccncc2)C1 (stereo not given)	none
COc1ccc(SCC2CN(C)CCC2c2ccc(F)cc2)cc1 (stereo not given)	none
O=C(c1ccc(Cl)cc1)C1CCCN(Cc2ccc3nonc3c2)C1 (stereo not given)	CHRM1 antagonist 43
O=C(O)COc1cc(Cl)c(Cl)cc1Cl	none
CCN1/C(=C\C=C\C2=[N+](CC)c3ccccc3C2(C)C)C(C)(C)c2ccccc21	CHO-K1 Ca ag 313, CHO-K1 Ca antag 94, CHRM1 antagonist 96, CHRM1 agonist 388
OC(Cc1ccccc1)(c1ccccc1)C1CN2CCC1CC2 (stereo not given)	CHRM1 antagonist 98
CC1=C2C3OC(=O)C(C)C3CC[C@@]2(C)C=CC1=O (stereo not given in full)	none
CCN1CCN(Cc2cc(Br)cc(OC)c2O)CC1	CHRM1 antagonist 56
COc1ccc(C(=O)C2CCCN(C3CSCCSC3)C2)cc1OC (stereo not given)	CHRM1 antagonist 97
Cc1[nH]c2ccc(OC(F)(F)F)cc2c1CCNCc1cccc([N+](=O)[O-])c1	CHO-K1 Ca ag 35
COc1cccc(C(=O)C2CCCN(Cc3cccc(C)n3)C2)c1 (stereo not given)	CHRM1 antagonist 27
C[N+](C)(C)CC#CCOC(=O)Nc1cccc(Cl)c1	CHRM1 antagonist 88, CHRM1 agonist 91
COc1ccc(-n2c(O)c(/C(C)=N/Nc3ccccc3)c(=O)[nH]c2=O)cc1	none
COc1ccc(OC)c(-n2c(O)c(C=NCCN3CCNCC3)c(=O)[nH]c2=S)c1	none
Oc1c(Br)cc(Br)cc1CN1CCN(Cc2ccccc2)CC1	none
CN1C2CCC1CC(OC(=O)c1cccc(O)c1)C2 (stereo not given)	CHRM1 antagonist 59
Cc1ccccc1-c1ccc2n1Cc1cnnn1-c1ccccc1-2	none
COc1ccc(CN2CCCC(C(=O)c3ccc(Cl)cc3)C2)c(O)c1 (stereo not given)	none
O=C(O)C1C2c3ccccc3C(O)C1(C(=O)O)c1ccccc12 (stereo not given)	none
c1ccc2c(N3CCNCC3)nsc2c1	none
